# Values without a mark were called inactive. Results filed as inconclusive are left out. Entries that show only a call come without a potency. Activity calls are given as the source filed them. Unless noted, the call rests on the fitted dose curve; in most records, active means well fitted curve in the direction sought with a large enough effect; inconclusive means small, poorly fitted or top-dose-only effect, or another doubt; inactive means no such curve, though single readings can be large; an effect the other way counts as inactive or inconclusive.
# Key:
# [1] = Cell Viability - BJ (AID 421; calls by dose curve;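 further: potency means the concentration at half of the fitted maximal effect; cells exposed to compound for 40 hours at 37 °C before readout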); conditions: BJ fibroblast viability, qHTS
# Procedure, shortened: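 Quantitative HTS: ATP depletion in BJ cells after 40 hr compound exposure in complete culture medium, detected with CellTiter-Glo; AC50 from standard Hill fits.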
# [2] = Cell Viability - Hek293 (AID 427;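 active means compounds whose dose-response curve shows a full or clear partial loss of cell viability, called from curve shape rather than a numeric limit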;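 further: potency means the concentration at half of the fitted maximal effect; cells exposed to compound for 40 hours at 37 °C before reading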); conditions: qHTS
# Procedure, shortened: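 AC50 values derive from Hill-modelled concentration-response of ATP-based luminescence, normalized between DMSO-only and 100 uM tamoxifen controls. Cells were exposed in complete culture medium for 40 hr at 37 °C before detection.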
# [3] = Cell Viability - HepG2 (AID 433; calls by dose curve;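 further: potency means the concentration at half of the fitted maximal effect; potency for ATP loss meaning cytotoxicity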); conditions: qHTS
# Procedure, shortened: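 Cytotoxicity is scored as loss of intracellular ATP in HepG2 cells exposed to compounds for 40 h. Concentration-response curves, normalized to DMSO and 100 uM tamoxifen, give AC50 values.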
# [4] = Cell Viability - MRC5 (AID 434; calls by dose curve;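 further: potency means the concentration at half of the fitted maximal effect; cells exposed to compound for 40 hours at 37 °C; potency reflects cytotoxicity seen as loss of intracellular ATP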); conditions: MRC5 lung fibroblast viability, qHTS
# Procedure, shortened: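 ATP luminescence read-out (CellTiter-Glo, 20 min RT) after 40 hr, 37 °C compound exposure of 1500 MRC5 cells/well. Data normalized to DMSO (basal) and 100 uM tamoxifen (100% inhibition); AC50 from standard Hill equation.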
# [5] = molecular target: Mitogen-activated protein kinase 10 (Mus musculus) (UniProt Q61831); assay: JNK3 AlphaScreen Assay (AID 530; active means well fitted curve in either direction with a large enough effect, not every such curve was filed as active;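 further: kinase came from lysate of stimulated human HepG2 cells; signal reports phosphorylation of biotinylated GST-cJun 1-79 at Ser73 with 10 µM ATP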)
# Procedure, shortened: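 HepG2 lysate (IL-1b/TNFa pre-activated) + biotin-GST-cJun 1-79 + anti-pSer73 cJun; cpd titration, 15 min RT; ATP 10 uM start; Tris pH 7.6, MgCl2, DTT, vanadate; beads in EDTA buffer; AlphaScreen.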
# [6] = Cell Viability - N2a (AID 540); conditions: N2a mouse neuroblastoma cell viability; activity change, negative = cytotoxicity: at 92.2 µM (top of the series);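 further: cells exposed to compound for 40 h at 37 °C; nearly all actives have a fitted effect of over 45% in size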
# Procedure, shortened: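 In this qHTS cytotoxicity screen, ATP-dependent luciferase luminescence reports viable N2a cells after a 40 hr compound exposure in complete culture medium. Potencies are AC50 values from standard Hill equation fits.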
# [7] = Cell Viability - HUV-EC-C (AID 542); further: nearly all actives have a fitted effect of over 35% in size
# Procedure, shortened: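 Concentration-dependent ATP loss in HUV-EC-C cells is the measure. Exposure lasts 40 hr at 37 °C; luminescence follows CellTiter-Glo addition, and Hill fits give AC50.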
# [8] = Cell Viability - H-4-II-E (AID 543); further: nearly all actives have a fitted effect of over 35% in size
# Procedure, shortened: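 AC50 from Hill-modelled qHTS concentration-response curves. H-4-II-E rat hepatoma cells in complete medium, 40 hr exposure at 37 °C, viability by CellTiter-Glo ATP luminescence.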
# [9] = Cell Viability - SH-SY5Y (AID 544); further: nearly all actives have a fitted effect of over 55% in size
# Procedure, shortened: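 Quantitative HTS in SH-SY5Y neuroblastoma cells, 40 hr treatment at 37 °C, ATP content by luciferase luminescence; AC50 from Hill fits.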
# [10] = Cell Viability - Renal Proximal Tubule (AID 545); conditions: renal proximal tubule cells viability, primary cells of rat origin; at 91.7 µM (top of the series); further: nearly all actives have a fitted effect of over 40% in size
# Procedure, shortened: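 Cytotoxicity is scored as a concentration-dependent drop in cellular ATP in primary rat renal proximal tubule cells exposed for 40 hr. AC50 derives from Hill modelling.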
# [11] = Cellular Toxicity (caspase-3) HepG2 (AID 654);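 further: cells exposed to compound for 16 hours before reading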
# Procedure, shortened: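 Concentration-response AC50 values reflect caspase-3/7 induction in HepG2 cells after 16 hours of compound exposure, quantified by luminescence from liberated aminoluciferin and referenced to 100 uM tamoxifen as full stimulation.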
# [12] = Cellular Toxicity (caspase-3) Jurkat (AID 655); conditions: Jurkat caspase-3 activation, luminescence, DMSO = 0%, tamoxifen = 100%; at 92.2 µM (top of the series);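 further: cells exposed to compound for 16 h at 37 °C before reading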
# Procedure, shortened: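 Caspase 3/7 activation is scored as increased luminescence in Jurkat cells cultured with compound for 16 hours in complete medium. AC50 values come from Hill fits of qHTS concentration-response data normalized to DMSO and 100 uM tamoxifen controls.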
# [13] = Cellular Toxicity (caspase-3) HUV-EC-C (AID 656)
# Procedure, shortened: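 Read-out: luminescence proportional to caspase 3/7 activity, measured 20 min after adding Caspase-Glo 3/7 reagent. Cells (HUV-EC-C) had received compound for 16 hr at 37°C. Increases relative to DMSO and 100 uM tamoxifen gave concentration-response AC50 values.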
# [14] = Cellular Toxicity (caspase-3) SHSY5Y (AID 657)
# Procedure, shortened: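 Cells plated and incubated 5 h at 37 °C, dosed over a concentration range, incubated 16 h, then given Caspase-Glo 3/7 reagent for 1 h at room temperature before luminescence reading. Staurosporine (10 uM) defined full stimulation.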
# [15] = Cellular Toxicity (caspase-3) BJ (AID 658)
# Procedure, shortened: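 qHTS, BJ fibroblasts, 1000 cells/well; 5 hr preincubation, 16 hr compound, 37 °C; Caspase-Glo 3/7 reagent, 1 hr RT; luminescence. DMSO = 0%, 10 uM staurosporine = 100%. Hill-equation AC50.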
# [16] = Cellular Toxicity (caspase-3) MRC-5 (AID 659)
# Procedure, shortened: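 MRC-5 fibroblasts, 1500/well; 16 h cpd, 37 °C; Caspase-Glo 3/7, 1 h RT; lumi read. Norm: DMSO = 0%, 10 uM staurosporine = 100%. Hill-fit AC50 from qHTS conc-response.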
# [17] = Cellular Toxicity (caspase-3) Mesangial (AID 660);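 further: cells exposed to compound for 16 h before the caspase read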
# Procedure, shortened: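 AC50 values come from Hill-equation fits of caspase 3/7 activation, measured as Caspase-Glo luminescence in human glomerular mesangial cells exposed to compound for 16 h at 37 °C; 100% set by 100 uM tamoxifen.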
# [18] = Cellular Toxicity (caspase-3) SK-N-SH (AID 661)
# Procedure, shortened: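 Apoptosis readout in SK-N-SH neuroblastoma: Caspase-Glo 3/7 luminescence following 16 hr treatment in complete culture medium. Normalization used DMSO and 10 uM staurosporine controls.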
# [19] = Cellular Toxicity (caspase-3) H-4-II-E (AID 663); conditions: Potency: caspase-3 activation;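 further: cells exposed to compound for 16 hr before readout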
# Procedure, shortened: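 H-4-II-E rat hepatoma, 1500 cells/well, 5 hr settle at 37 °C; compound 16 hr, 37 °C, complete medium; Caspase-Glo 3/7, 20 min RT; luminescence. DMSO = 0%, 100 uM tamoxifen = 100%; Hill-equation AC50.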
# [20] = Cellular Toxicity (caspase-3) Hek293 (AID 664);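 further: cells exposed to compound for 16 h at 37 °C before readout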
# Procedure, shortened: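 Apoptosis readout: Caspase-Glo 3/7 signal in human HEK293 cells following 16-hour compound incubation. Responses scaled between DMSO baseline and 100 uM tamoxifen.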
# [21] = Cellular Toxicity (caspase-3) N2a (AID 665);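 further: compound exposure lasted 16 h at 37 °C before readout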
# Procedure, shortened: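 Concentration-response qHTS: compound-induced caspase-3/7 luminescence in N2a cells (16 h, 37 °C), relative to DMSO and 10 uM staurosporine controls; AC50 obtained using the standard Hill equation.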
# [22] = Cellular Toxicity (caspase-3) NIH 3T3 (AID 666);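 further: caspase signal read after 16 h compound exposure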
# Procedure, shortened: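 Activity: caspase-3/7 induction, NIH 3T3 cells, 16 hr treatment at 37°C, luminescent Caspase-Glo detection; AC50 via Hill equation.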
# [23] = Cellular Toxicity (caspase-3) Renal Proximal Tubule (AID 667);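 further: cells exposed to compound for 16 hours at 37 °C before detection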
# Procedure, shortened: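 In qHTS format, rat primary proximal tubule cells seeded at 1000 per well are exposed to compounds for 16 hours at 37 °C. An increase in Caspase-Glo 3/7 luminescence indicates caspase activation.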
smiles,measurement,setting,value
CC1=C2[C@H](/C=C(\C)C(=O)O)CC[C@@H](C)[C@H]2CC1,Potency,[1],> 92 µM
same,Potency,[2],> 92 µM
same,Potency,[3],> 92 µM
same,Potency,[4],> 92 µM
same,Potency,[5],inactive
same,"activity change, negative = cytotoxicity",[6],10.9%
same,outcome,[7],inactive
same,Potency,[8],inactive
same,Potency,[9],inactive
same,"activity change, negative = cytotoxicity",[10],-15.1%
same,outcome,[11],inactive
same,caspase-3 activation,[12],97.3% (active)
same,outcome,[13],inactive
same,outcome,[14],inactive
same,outcome,[15],inactive
same,outcome,[16],inactive
same,outcome,[17],inactive
same,outcome,[18],inactive
same,Potency,[19],inactive
same,outcome,[20],inactive
same,outcome,[21],inactive
same,outcome,[22],inactive
same,outcome,[23],inactive

# Reference: PubChem BioAssay (NCATS)
